Measured values taken from PubChem BioAssay AID1159580 (chemical genetic matrix, 2015).
In all, about 5,500 compounds went through this assay and about 2,000 (36%) were called active. Inconclusive results (about 18%) are left out. Cut-off read from the data, not from the text of the source: active = normalized growth mostly below about 0.91 (no sharp cut-off); inconclusive = no clear call, values can overlap the other calls; inactive = mostly above about 0.92. The list shows a part of the results.

Assay: chemical genetic growth profiling, strain panel (AID 1159580);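 note: tested at 20 µM; growth read once vehicle control cultures reached saturation at 30 °C; 1 = growth at the plate median or of vehicle wells; lower values mean less growth of the strain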
Settings: S. cerevisiae deletion strains, growth OD
[1] = locus YAR019C, strain CDC15, stronger effect = lower value
[2] = locus YBL105C, strain PKC1, stronger effect = lower value
[3] = locus YBR135W, strain CKS1, stronger effect = lower value
[4] = locus YBR136W, strain MEC1, stronger effect = lower value
[5] = locus YBR160W, strain CDC28, stronger effect = lower value
[6] = locus YDL017W, strain CDC7, stronger effect = lower value
[7] = locus YDL028C, strain MPS1, stronger effect = lower value
[8] = locus YDL101C, strain DUN1, stronger effect = lower value
[9] = locus YDL108W, strain KIN28, stronger effect = lower value
[10] = locus YDL132W, strain cdc53, stronger effect = lower value
[11] = locus YDL214C, strain PRR2, stronger effect = lower value
[12] = locus YDR052C, strain DBF4, stronger effect = lower value
[13] = locus YDR054C, strain cdc34, stronger effect = lower value
[14] = locus YDR226W, strain ADK1, stronger effect = lower value
[15] = locus YDR477W, strain SNF1, stronger effect = lower value
[16] = locus YER123W, strain YCK3, stronger effect = lower value
[17] = locus YER133W, strain GLC7, stronger effect = lower value
[18] = locus YFL009W, strain cdc4, stronger effect = lower value
[19] = locus YFL029C, strain CAK1, stronger effect = lower value
[20] = locus YFR003C, strain YPI1, stronger effect = lower value
[21] = locus YFR019W, strain FAB1, stronger effect = lower value
[22] = locus YFR028C, strain CDC14, stronger effect = lower value
[23] = locus YGR040W, strain KSS1, stronger effect = lower value
[24] = locus YGR052W, strain FMP48, stronger effect = lower value
[25] = locus YGR092W, strain DBF2, stronger effect = lower value
[26] = locus YHR030C, strain SLT2, stronger effect = lower value
[27] = locus YHR079C, strain IRE1, stronger effect = lower value
[28] = locus YHR082C, strain KSP1, stronger effect = lower value
[29] = locus YHR205W, strain SCH9, stronger effect = lower value
[30] = locus YIL147C, strain SLN1, stronger effect = lower value
[31] = locus YJL095W, strain BCK1, stronger effect = lower value
[32] = locus YJL128C, strain PBS2, stronger effect = lower value
[33] = locus YJL157C, strain FAR1, stronger effect = lower value
[34] = locus YJR016C, strain ILV3, stronger effect = lower value
[35] = locus YJR066W, strain TOR1 (second series), stronger effect = lower value
[36] = locus YJR066W, strain TOR1, stronger effect = lower value
[37] = locus YKL048C, strain ELM1, stronger effect = lower value
[38] = locus YKL067W, strain YNK1, stronger effect = lower value
[39] = locus YKL101W, strain HSL1, stronger effect = lower value
[40] = locus YKL193C, strain SDS22, stronger effect = lower value
[41] = locus YKL203C, strain TOR2, stronger effect = lower value
[42] = locus YLR113W, strain HOG1, stronger effect = lower value
[43] = locus YLR133W, strain CKI1, stronger effect = lower value
[44] = locus YLR403W, strain SFP1, stronger effect = lower value
[45] = locus YML070W, strain DAK1, stronger effect = lower value
[46] = locus YMR001C, strain CDC5, stronger effect = lower value
[47] = locus YMR205C, strain PFK2 (second series), stronger effect = lower value
[48] = locus YMR277W, strain FCP1, stronger effect = lower value
[49] = locus YNL006W, strain LST8, stronger effect = lower value
[50] = locus YNL020C, strain ARK1, stronger effect = lower value
[51] = locus YNL161W, strain CBK1, stronger effect = lower value
[52] = locus YNL183C, strain NPR1, stronger effect = lower value
[53] = locus YNL207W, strain RIO2, stronger effect = lower value
[54] = locus YNL222W, strain SSU72, stronger effect = lower value
[55] = locus YNL307C, strain MCK1 (second series), stronger effect = lower value
[56] = locus YOL078W, strain AVO1, stronger effect = lower value
[57] = locus YOL136C, strain PFK27, stronger effect = lower value
[58] = locus YOR061W, strain CKA2, stronger effect = lower value
[59] = locus YOR119C, strain RIO1, stronger effect = lower value
[60] = locus YOR231W, strain MKK1, stronger effect = lower value
[61] = locus YOR329C, strain SCD5, stronger effect = lower value
[62] = locus YPL031C, strain PHO85, stronger effect = lower value
[63] = locus YPL153C, strain RAD53, stronger effect = lower value
[64] = locus YPL204W, strain HRR25, stronger effect = lower value
[65] = locus YPL209C, strain IPL1, stronger effect = lower value
[66] = locus YPL256C, strain CLN2, stronger effect = lower value
[67] = locus YPR025C, strain CCL1, stronger effect = lower value
[68] = locus YPR106W, strain ISR1, stronger effect = lower value
[69] = locus YPR111W, strain DBF20, stronger effect = lower value
[70] = strain NNK1, stronger effect = lower value
[71] = strain TSCII, stronger effect = lower value

Measured: normalized growth

Cc1onc(-c2c(F)cccc2Cl)c1C(=O)ON=C1C2CC3CC(C2)CC1C3
inactive: [1] 1.06 | [8] 0.97 | [10] 1.06 | [11] 0.955 | [12] 0.997 | [13] 1.04 | [15] 0.965 | [16] 0.939 | [17] 0.979 | [18] 1.06 | [19] 1.07 | [21] 0.967 | [22] 1.02 | [23] 0.953 | [24] 0.974 | [25] 0.982 | [26] 0.895 | [27] 0.967 | [28] 0.981 | [29] 0.85 | [31] 0.968 | [32] 1.01 | [33] 0.95 | [34] 1.04 | [35] 0.924 | [36] 0.98 | [37] 0.968 | [38] 0.974 | [39] 0.94 | [41] 0.969 | [43] 0.951 | [44] 0.894 | [45] 0.934 | [47] 0.971 | [48] 1.06 | [50] 0.955 | [52] 0.917 | [53] 1.03 | [55] 0.953 | [56] 1.05 | [57] 0.933 | [58] 0.965 | [59] 0.976 | [60] 0.9 | [62] 0.975 | [63] 0.959 | [64] 0.931 | [66] 0.866 | [68] 1.04 | [69] 1.06 | [70] 1.03 | [71] 1.04
active: [2] 1.11 [resistant] | [3] 1.09 [resistant] | [4] 1.08 [resistant] | [5] 1.08 [resistant] | [6] 1.08 [resistant] | [7] 1.08 [resistant] | [9] 1.09 [resistant] | [14] 1.06 [resistant] | [20] 1.09 [resistant] | [30] 1.1 [resistant] | [40] 1.08 [resistant] | [42] 0.816 | [46] 1.07 [resistant] | [49] 1.1 [resistant] | [51] 1.08 [resistant] | [54] 1.1 [resistant] | [61] 1.1 [resistant] | [65] 1.09 [resistant] | [67] 1.1 [resistant]

Cc1onc(-c2c(Cl)cccc2Cl)c1C(=O)NC(C)(C)CC(C)(C)C
inactive: [1] 0.998 | [2] 0.99 | [3] 0.991 | [4] 0.989 | [5] 0.997 | [6] 0.997 | [7] 0.976 | [8] 0.994 | [9] 0.983 | [10] 0.992 | [11] 0.945 | [12] 0.991 | [13] 0.995 | [14] 0.999 | [15] 0.977 | [16] 0.919 | [17] 0.97 | [18] 0.995 | [19] 0.998 | [20] 0.992 | [21] 0.972 | [22] 0.995 | [23] 0.956 | [24] 1.04 | [25] 0.969 | [26] 1.12 | [27] 1.05 | [28] 1.08 | [29] 0.955 | [30] 0.99 | [31] 1.07 | [32] 0.945 | [33] 0.953 | [34] 0.992 | [35] 0.951 | [36] 1.09 | [37] 0.982 | [38] 0.961 | [39] 0.953 | [40] 0.996 | [41] 1.04 | [42] 0.962 | [43] 0.965 | [44] 0.927 | [45] 0.932 | [46] 0.998 | [47] 0.966 | [48] 0.998 | [49] 0.988 | [50] 0.971 | [51] 0.995 | [52] 1.03 | [53] 0.991 | [54] 0.989 | [55] 1 | [56] 0.992 | [57] 0.95 | [58] 0.959 | [59] 0.992 | [60] 1.02 | [61] 0.994 | [62] 0.979 | [63] 0.964 | [64] 0.977 | [65] 0.993 | [66] 1.08 | [67] 0.992 | [68] 0.993 | [69] 0.989 | [70] 0.99 | [71] 0.995

Cc1onc(-c2c(Cl)cccc2Cl)c1C(=O)NNc1c(Cl)cccc1Cl
inactive: [1] 0.962 | [2] 0.978 | [3] 0.986 | [4] 0.977 | [5] 0.975 | [6] 0.977 | [7] 0.97 | [8] 0.976 | [9] 0.971 | [10] 0.978 | [11] 0.941 | [12] 0.99 | [13] 0.972 | [14] 0.982 | [15] 0.932 | [16] 0.961 | [17] 0.961 | [18] 0.974 | [19] 0.983 | [20] 0.98 | [21] 0.972 | [22] 0.97 | [23] 0.941 | [24] 0.998 | [25] 0.987 | [27] 0.957 | [28] 1.01 | [29] 0.956 | [30] 0.977 | [31] 0.907 | [32] 0.923 | [33] 0.976 | [34] 0.988 | [35] 0.96 | [36] 0.957 | [37] 0.981 | [38] 0.941 | [39] 0.949 | [40] 0.986 | [41] 1.03 | [43] 0.976 | [44] 0.967 | [45] 0.942 | [46] 0.976 | [47] 0.963 | [48] 0.967 | [49] 0.979 | [50] 0.988 | [51] 0.989 | [52] 1 | [53] 0.991 | [54] 0.977 | [55] 0.972 | [56] 0.982 | [57] 0.956 | [58] 0.974 | [59] 0.957 | [60] 0.927 | [61] 0.981 | [62] 0.937 | [63] 0.921 | [64] 0.945 | [65] 0.986 | [66] 0.858 | [67] 0.976 | [68] 0.96 | [69] 0.956 | [70] 0.986 | [71] 0.983
active: [26] 0.794 | [42] 0.827
